# Laboratory results: the supplement of paper PMC10849652
# About 8,800 targets were measured; listed, in parts, are those with a hit and a random draw of the rest. About 0.5% of all pairs of compound and target were hits. Values without a mark were called inactive.
# Tests used:
# Assay in all cases: log2 fold change, soluble protein after heating vs DMSO (PISA); higher = thermal stabilisation; K562 lysate, 10 uM; active = over 0.2 and 3.5 SD of the protein, either way, in both replicates (recomputed)
# [1] = compound: CN1CC[C@H](c2c(O)cc(O)c3c(=O)cc(-c4ccccc4Cl)oc23)[C@H](O)C1 [alvocidib]
# Procedure, shortened: (§1)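 Values give the log-two fold change in thermal stability against solvent controls, from duplicates. Crude K562 extract at 1 mg/mL protein, made by dounce homogenisation in PBS pH 7.4 with 1 mM MgCl2, was treated with 10 μM compound for 30 min. After 3 min heating across 48°C-58°C, aliquots were pooled, adjusted to 0.5% NP-40 at 4°C and centrifuged at 21,000xg for 90 min. The supernatant was measured by TMTpro 16plex LC-MS/MS with channel sums equalised.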
# [2] = compound: CN1CCc2c(c3ccccc3n2Cc2ccc(C(=O)NO)cc2)C1 [Tubastatin A]
# Procedure, shortened: as §1
# [3] = compound: CNC(=O)C1=CC=CC=C1NC2=NC(=NC=C2Cl)NC3=C(C=C(C=C3)N4CCOCC4)OC
# Procedure, shortened: as §1
# [4] = compound: CNC(=O)c1ccc(Nc2ncc(C(F)(F)F)c(NCc3nccnc3N(C)S(C)(=O)=O)n2)cc1 [defactinib]
# Procedure, shortened: as §1
# [5] = compound: CNc1nc(-c2ccc3c(N)n[nH]c3c2)cc(N2C[C@@H](C(=O)NC3CCCCC3)CC[C@H]2C)n1
# Procedure, shortened: as §1
# [6] = compound: COC(=O)N[C@@H](C)CNc1nccc(-c2cn(C(C)C)nc2-c2cc(Cl)cc(NS(C)(=O)=O)c2F)n1 [encorafenib]
# Procedure, shortened: as §1
# [7] = compound: COC(=O)[C@H](CCSC)NC(=O)C1=C(C=C(C=C1)NC[C@H](CS)N)C2=CC=CC=C2
# Procedure, shortened: as §1
# [8] = compound: COc1cc(Nc2ncc3c(n2)-c2ccc(Cl)cc2C(c2c(F)cccc2OC)=NC3)ccc1C(=O)O [alisertib]
# Procedure, shortened: as §1
# [9] = compound: COc1cc2nc(-c3cc(F)ccc3O)nc(N[C@@H]3CNC[C@H]3C(C)(C)O)c2cc1OC
# Procedure, shortened: as §1
# [10] = compound: COc1cc2ncnc(Nc3ccc(F)c(Cl)c3)c2cc1OCCCN1CCOCC1 [gefitinib]
# Procedure, shortened: as §1
# [11] = compound: CS(=O)(=O)CCNCc1ccc(-c2ccc3ncnc(Nc4ccc(OCc5cccc(F)c5)c(Cl)c4)c3c2)o1 [lapatinib]
# Procedure, shortened: as §1
# [12] = compound: CS(=O)(=O)N1CCN(Cc2cc3nc(-c4cccc5[nH]ncc45)nc(N4CCOCC4)c3s2)CC1 [pictilisib]
# Procedure, shortened: as §1
# [13] = compound: C[C@@H](Oc1cc(-c2cnn(C3CCNCC3)c2)cnc1N)c1c(Cl)ccc(F)c1Cl [crizotinib]
# Procedure, shortened: as §1
# [14] = compound: C[C@H](C1=CC=C(C=C1)C(=O)NC2=C3C=CNC3=NC=C2)N
# Procedure, shortened: as §1
# [15] = compound: C[C@H](Nc1ncnc2nc[nH]c12)c1cc2cccc(Cl)c2c(=O)n1-c1ccccc1 [duvelisib]
# Procedure, shortened: as §1
# [16] = compound: Cc1cc(Nc2cc(CN3CCOCC3)c3nc(C)c(Cc4ccc(Cl)cc4F)n3n2)n[nH]1 [gandotinib]
# Procedure, shortened: as §1
# [17] = compound: Cc1cc(Nc2cc(N3CCN(C)CC3)nc(Sc3ccc(NC(=O)C4CC4)cc3)n2)n[nH]1 [tozasertib]
# Procedure, shortened: as §1
# [18] = compound: Cc1ccc(-n2nc(C(C)(C)C)cc2NC(=O)Nc2ccc(OCCN3CCOCC3)c3ccccc23)cc1 [doramapimod]
# Procedure, shortened: as §1
# [19] = compound: Cc1ccc(NC(=O)c2ccc(CN3CC[C@H](N(C)C)C3)c(C(F)(F)F)c2)cc1Nc1nccc(-c2cncnc2)n1 [bafetinib]
# Procedure, shortened: as §1
# [20] = compound: Cc1cccc(CC(=O)N2CCc3c2ccc(-c2cn(C)c4ncnc(N)c24)c3F)n1
# Procedure, shortened: as §1
# Sequence of UniProt Q8N8N7 (Q8N8N7 whole entry, looked up): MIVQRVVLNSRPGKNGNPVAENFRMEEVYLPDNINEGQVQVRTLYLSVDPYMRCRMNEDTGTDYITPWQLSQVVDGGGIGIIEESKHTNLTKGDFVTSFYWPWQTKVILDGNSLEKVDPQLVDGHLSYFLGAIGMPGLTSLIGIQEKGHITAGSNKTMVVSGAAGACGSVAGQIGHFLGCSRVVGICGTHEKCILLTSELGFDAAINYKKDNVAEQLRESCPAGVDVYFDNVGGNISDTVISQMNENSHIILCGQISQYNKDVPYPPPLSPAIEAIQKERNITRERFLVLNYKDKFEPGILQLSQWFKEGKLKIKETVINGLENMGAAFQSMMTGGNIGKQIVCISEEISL
# Sequence of UniProt P31323 (P31323 whole entry, looked up): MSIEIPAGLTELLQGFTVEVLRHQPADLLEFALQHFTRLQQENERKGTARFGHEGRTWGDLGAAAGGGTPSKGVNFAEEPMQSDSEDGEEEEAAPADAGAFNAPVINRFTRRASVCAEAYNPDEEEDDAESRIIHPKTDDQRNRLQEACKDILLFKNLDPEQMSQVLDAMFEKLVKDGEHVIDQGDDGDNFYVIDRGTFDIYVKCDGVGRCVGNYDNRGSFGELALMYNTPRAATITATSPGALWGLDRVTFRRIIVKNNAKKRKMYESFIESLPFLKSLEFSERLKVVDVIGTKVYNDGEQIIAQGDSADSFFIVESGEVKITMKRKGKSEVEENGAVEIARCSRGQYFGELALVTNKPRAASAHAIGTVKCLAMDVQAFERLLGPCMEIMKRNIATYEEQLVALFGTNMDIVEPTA
# Sequence of UniProt Q9Y5K3 (Q9Y5K3 whole entry, looked up): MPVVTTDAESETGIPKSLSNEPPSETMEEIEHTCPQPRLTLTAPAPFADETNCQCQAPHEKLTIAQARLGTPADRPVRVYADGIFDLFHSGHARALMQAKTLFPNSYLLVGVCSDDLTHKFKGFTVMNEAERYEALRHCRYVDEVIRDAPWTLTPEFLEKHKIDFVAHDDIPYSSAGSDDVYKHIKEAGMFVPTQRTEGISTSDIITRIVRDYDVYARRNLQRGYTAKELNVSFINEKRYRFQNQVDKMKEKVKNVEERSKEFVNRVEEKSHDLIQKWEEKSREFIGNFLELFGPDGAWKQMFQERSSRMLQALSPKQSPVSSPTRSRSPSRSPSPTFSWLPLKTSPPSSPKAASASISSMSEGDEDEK
# Sequence of UniProt P46019 (P46019 whole entry, looked up): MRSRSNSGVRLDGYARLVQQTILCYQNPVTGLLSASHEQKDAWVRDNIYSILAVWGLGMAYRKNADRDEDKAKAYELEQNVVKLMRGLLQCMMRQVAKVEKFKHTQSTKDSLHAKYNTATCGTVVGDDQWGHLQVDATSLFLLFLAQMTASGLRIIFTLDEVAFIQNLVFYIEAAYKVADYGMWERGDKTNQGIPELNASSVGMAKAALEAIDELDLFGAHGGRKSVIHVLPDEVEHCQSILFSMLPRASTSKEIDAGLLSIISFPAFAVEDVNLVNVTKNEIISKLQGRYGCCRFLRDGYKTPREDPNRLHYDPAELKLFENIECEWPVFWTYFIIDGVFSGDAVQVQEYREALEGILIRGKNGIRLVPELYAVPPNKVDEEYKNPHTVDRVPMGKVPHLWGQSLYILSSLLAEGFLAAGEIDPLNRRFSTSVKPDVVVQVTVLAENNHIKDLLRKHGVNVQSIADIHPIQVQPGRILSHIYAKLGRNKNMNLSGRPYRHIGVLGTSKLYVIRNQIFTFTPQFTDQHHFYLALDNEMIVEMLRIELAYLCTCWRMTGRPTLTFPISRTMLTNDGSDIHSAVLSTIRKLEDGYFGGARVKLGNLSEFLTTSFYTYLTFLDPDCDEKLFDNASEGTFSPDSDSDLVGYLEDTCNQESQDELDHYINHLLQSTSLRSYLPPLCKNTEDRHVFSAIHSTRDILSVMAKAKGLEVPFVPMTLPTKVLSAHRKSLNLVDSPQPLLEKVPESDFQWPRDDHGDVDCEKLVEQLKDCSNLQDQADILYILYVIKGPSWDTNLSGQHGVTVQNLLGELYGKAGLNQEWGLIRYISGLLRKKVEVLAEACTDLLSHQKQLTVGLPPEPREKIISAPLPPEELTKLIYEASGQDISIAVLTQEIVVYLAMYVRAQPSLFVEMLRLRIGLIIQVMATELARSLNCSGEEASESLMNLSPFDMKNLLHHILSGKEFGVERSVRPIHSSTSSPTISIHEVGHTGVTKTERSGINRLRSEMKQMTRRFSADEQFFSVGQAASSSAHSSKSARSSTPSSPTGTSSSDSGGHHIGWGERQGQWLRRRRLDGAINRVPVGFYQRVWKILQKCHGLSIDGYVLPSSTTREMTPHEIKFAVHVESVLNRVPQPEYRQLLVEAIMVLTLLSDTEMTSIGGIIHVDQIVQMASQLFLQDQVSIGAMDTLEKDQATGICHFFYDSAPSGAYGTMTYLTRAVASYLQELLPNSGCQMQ
# Sequence of UniProt Q29RF7 (Q29RF7 whole entry, looked up): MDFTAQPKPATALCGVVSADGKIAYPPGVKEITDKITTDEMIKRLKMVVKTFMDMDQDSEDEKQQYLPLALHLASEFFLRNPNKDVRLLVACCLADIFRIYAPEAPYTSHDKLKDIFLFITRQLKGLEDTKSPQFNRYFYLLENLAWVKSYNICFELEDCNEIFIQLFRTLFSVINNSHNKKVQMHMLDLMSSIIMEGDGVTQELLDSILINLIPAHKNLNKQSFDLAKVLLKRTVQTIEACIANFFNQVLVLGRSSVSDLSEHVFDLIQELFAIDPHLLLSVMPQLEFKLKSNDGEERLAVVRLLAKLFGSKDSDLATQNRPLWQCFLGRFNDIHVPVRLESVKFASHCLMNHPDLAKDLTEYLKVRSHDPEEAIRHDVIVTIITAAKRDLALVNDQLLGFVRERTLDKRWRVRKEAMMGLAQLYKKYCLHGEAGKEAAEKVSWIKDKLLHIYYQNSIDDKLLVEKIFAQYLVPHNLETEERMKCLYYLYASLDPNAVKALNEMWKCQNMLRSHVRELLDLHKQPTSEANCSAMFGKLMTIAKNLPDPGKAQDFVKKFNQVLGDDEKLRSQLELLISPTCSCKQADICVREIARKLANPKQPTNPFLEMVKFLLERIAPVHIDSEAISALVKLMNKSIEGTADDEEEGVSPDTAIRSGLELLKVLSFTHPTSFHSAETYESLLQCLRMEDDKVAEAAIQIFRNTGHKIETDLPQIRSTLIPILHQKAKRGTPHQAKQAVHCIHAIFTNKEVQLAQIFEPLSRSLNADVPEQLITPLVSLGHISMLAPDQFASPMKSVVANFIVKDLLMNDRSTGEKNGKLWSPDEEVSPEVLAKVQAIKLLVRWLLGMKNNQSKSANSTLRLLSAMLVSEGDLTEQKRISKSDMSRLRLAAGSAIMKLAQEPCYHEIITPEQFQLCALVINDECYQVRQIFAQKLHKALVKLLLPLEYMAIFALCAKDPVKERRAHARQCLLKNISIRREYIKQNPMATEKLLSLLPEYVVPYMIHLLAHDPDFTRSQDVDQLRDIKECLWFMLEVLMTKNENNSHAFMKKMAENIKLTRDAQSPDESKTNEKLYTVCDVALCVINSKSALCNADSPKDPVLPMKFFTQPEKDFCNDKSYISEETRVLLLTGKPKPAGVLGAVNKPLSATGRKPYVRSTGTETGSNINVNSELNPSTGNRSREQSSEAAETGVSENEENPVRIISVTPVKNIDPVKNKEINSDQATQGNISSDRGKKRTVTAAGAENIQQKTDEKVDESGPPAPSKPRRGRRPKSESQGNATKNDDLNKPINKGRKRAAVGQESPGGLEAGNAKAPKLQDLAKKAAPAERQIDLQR
# Sequence of UniProt O00625 (O00625 whole entry, looked up): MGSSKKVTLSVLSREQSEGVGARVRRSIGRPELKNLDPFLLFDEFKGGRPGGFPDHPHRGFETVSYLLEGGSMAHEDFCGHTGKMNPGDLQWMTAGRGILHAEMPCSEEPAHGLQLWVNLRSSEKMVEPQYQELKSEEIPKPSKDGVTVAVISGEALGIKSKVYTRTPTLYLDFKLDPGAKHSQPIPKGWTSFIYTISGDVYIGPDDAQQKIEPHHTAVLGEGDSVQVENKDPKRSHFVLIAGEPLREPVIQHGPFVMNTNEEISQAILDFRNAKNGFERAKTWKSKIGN
# Sequence of UniProt O00408 (O00408 whole entry, looked up): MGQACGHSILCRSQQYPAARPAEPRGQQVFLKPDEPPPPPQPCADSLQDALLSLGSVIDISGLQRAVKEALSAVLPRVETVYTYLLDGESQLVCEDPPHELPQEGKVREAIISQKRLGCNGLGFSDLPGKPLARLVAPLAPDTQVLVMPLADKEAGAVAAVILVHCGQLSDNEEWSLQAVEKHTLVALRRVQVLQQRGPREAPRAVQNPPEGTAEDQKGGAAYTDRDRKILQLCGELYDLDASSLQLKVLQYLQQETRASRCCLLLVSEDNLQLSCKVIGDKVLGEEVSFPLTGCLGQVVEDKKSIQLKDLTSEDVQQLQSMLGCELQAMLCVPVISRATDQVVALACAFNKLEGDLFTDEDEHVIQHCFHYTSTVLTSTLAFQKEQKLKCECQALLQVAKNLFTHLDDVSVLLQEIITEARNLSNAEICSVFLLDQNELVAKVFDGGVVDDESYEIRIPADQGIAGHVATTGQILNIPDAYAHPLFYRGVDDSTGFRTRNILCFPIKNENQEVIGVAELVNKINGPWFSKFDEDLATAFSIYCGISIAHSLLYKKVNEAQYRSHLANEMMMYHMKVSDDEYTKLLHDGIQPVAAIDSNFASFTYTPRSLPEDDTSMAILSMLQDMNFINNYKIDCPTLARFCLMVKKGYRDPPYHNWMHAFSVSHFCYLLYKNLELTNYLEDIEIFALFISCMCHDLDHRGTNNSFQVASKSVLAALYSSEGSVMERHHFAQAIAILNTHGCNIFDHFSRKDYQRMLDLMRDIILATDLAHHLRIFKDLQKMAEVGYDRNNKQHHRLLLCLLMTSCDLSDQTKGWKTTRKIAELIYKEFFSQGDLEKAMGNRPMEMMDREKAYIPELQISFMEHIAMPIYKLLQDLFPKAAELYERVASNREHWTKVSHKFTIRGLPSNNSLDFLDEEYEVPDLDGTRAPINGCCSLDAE
Target,log2 fold change [1],log2 fold change [2],log2 fold change [3],log2 fold change [4],log2 fold change [5],log2 fold change [6],log2 fold change [7],log2 fold change [8],log2 fold change [9],log2 fold change [10],log2 fold change [11],log2 fold change [12],log2 fold change [13],log2 fold change [14],log2 fold change [15],log2 fold change [16],log2 fold change [17],log2 fold change [18],log2 fold change [19],log2 fold change [20]
PHKA2 (UniProt P46019),0.064,-0.084,0.265 (active),-0.027,0.032,-0.008,0.018,-0.008,0.06,-0.03,-0.085,-0.042,0.048,0.022,-0.01,-0.035,-0.015,0.013,-0.109,-0.012
PDXK (UniProt O00764),-0.031,-0.005,0.027,0.047,0.06,-0.032,-0.012,-0.038,0.016,-0.022,-0.026,0.014,0.004,-0.134,0.041,0.109,-0.014,-0.072,0.046,0.083
PRKCSH isoform 2 (UniProt P14314),-0.124,0.002,-0.078,-0.011,-0.05,0.039,-0.013,-0.079,-0.042,0.092,0.132,0.072,-0.016,-0.622 (active),0.174,0.293,0.092,0.136,0.055,0.24
PRKCA (UniProt P17252),0.034,-0.005,-0.027,0.032,-0.041,0.048,-0.041,-0.031,0.133,-0.038,-0.041,-0.021,-0.019,0.054,-0.057,-0.207,0.021,-0.023,-0.069,-0.079
PRKAR2B (UniProt P31323),0,-0.021,-0.05,-0.117,-0.023,0.04,0.1,-0.014,-0.032,-0.046,0.013,-0.059,-0.007,-0.011,0,-0.31 (active),0.038,0.017,-0.02,0.001
PICALM (UniProt H0YEH1),-0.206,0.126,0.098,0.006,0,-0.038,0.098,0.049,-0.042,-0.036,0.046,0.016,-0.086,-0.47 (active),-0.075,0.238,0.152,0.274,0.018,0.335 (active)
PTGR2 (UniProt Q8N8N7),0.018,-0.023,0.02,0.018,-0.021,-0.043,0.694 (active),0.014,0.004,-0.007,-0.003,0.014,-0.029,-0.04,0.02,0.01,0.04,-0.04,-0.003,-0.004
PDE2A (UniProt O00408),0.038,0.275,0.044,-0.24,0.028,0.11,-0.019,0.014,0.048,-0.01,0.005,0,0.074,0.05,-0.042,0.138,0.049,-0.057,0.051,0.041
PPCDC (UniProt Q96CD2),-0.08,0.034,-0.053,-0.037,-0.054,-0.082,-0.027,-0.051,0.032,0.028,-0.023,-0.176,0,-0.342 (active),0.062,0.152,0,0.024,0.034,0.19
PDS5A (UniProt Q29RF7),0.023,-0.21,0.016,0.016,-0.054,0.048,-0.003,0.014,0,-0.005,-0.024,-0.053,-0.123,-0.09,0.023,-0.127,0.008,0.006,-0.075,0.125
PIR (UniProt O00625),0.006,0.019,-0.011,-0.032,0.012,0.003,-0.07,0.016,-0.008,-0.012,0.017,-0.05,0.019,0.099,-0.035,-0.058,-0.008,-0.021,0.008,-0.006
PDXDC1 (UniProt Q6P996),-0.005,-0.065,-0.007,0.034,0.088,0.058,0.085,0.049,-0.006,0.032,-0.025,-0.019,-0.056,-0.011,0.019,0,0.01,0.007,-0.128,0.062
PCYT1B (UniProt Q9Y5K3),-0.007,-0.023,0.033,0.01,0.086,0.047,-0.025,0.033,-0.02,0.033,0.008,0.004,0.025,-0.044,-0.007,0.193,0.008,-0.003,-0.127,0.239 (active)
PPFIA2 (UniProt O75334),-0.107,0.021,0.022,-0.011,-0.026,-0.082,-0.029,-0.007,0.012,0.057,-0.014,0.031,-0.212,-0.244 (active),0.001,0.139,-0.028,0.023,0.019,0.147
PGPEP1 (UniProt Q9NXJ5),0.05,-0.182,0.012,-0.032,-0.055,0.02,0.057,-0.045,0.01,-0.06,0.023,-0.013,0.011,-0.025,0.057,-0.029,0.03,0.045,-0.013,-0.019
PFAS (UniProt O15067),-0.015,-0.01,0.009,0.022,0,-0.004,0.119,0.009,-0.011,-0.009,-0.01,-0.011,-0.067,-0.011,-0.009,0.002,-0.008,0.035,-0.028,0.019
